{"source": "PubChem BioAssay (NCI)", "key": {"[1]": {"assay": "NCI Yeast Anticancer Drug Screen. Data for the rad52 strain (AID 147);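 further: 0% = growth of vehicle-treated control cultures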", "details": "S. cerevisiae rad52 mutant growth inhibition, active compounds read high", "how_it_was_run": "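DNA repair-defective yeast; compound exposure; growth scored against vehicle controls.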"}, "[2]": {"assay": "NCI Yeast Anticancer Drug Screen. Data for the wt1 strain (AID 149);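 further: 0% = growth of vehicle-treated wt1 cultures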", "details": "S. cerevisiae wt1 strain (SPY 50644) growth inhibition, active compounds read high", "how_it_was_run": "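Measured: growth of wt1 yeast under compound versus vehicle treatment, reported as inhibition.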"}, "[3]": {"assay": "NCI Yeast Anticancer Drug Screen. Data for the rad50EPP+ strain (AID 151);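 further: 0% = growth of vehicle-treated control cultures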", "details": "S. cerevisiae rad50 mutant strain, active compounds read high", "how_it_was_run": "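rad50EPP+ yeast treated with test compounds. Readout: growth vs vehicle control.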"}, "[4]": {"assay": "NCI Yeast Anticancer Drug Screen. Data for the mgt1 strain (AID 153)", "details": "S. cerevisiae mgt1 mutant growth inhibition, active compounds read high", "how_it_was_run": "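Growth inhibition relative to vehicle controls was scored for the mgt1 yeast strain after compound exposure.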"}, "[5]": {"assay": "NCI Yeast Anticancer Drug Screen. Data for the rad50 strain (AID 155);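 further: 0% = growth of vehicle-only cultures of the same strain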", "details": "S. cerevisiae rad50 strain growth inhibition, active compounds read high", "how_it_was_run": "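Growth of the mutant yeast was measured after compound exposure and referenced to vehicle-treated cultures.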"}, "[6]": {"assay": "NCI Yeast Anticancer Drug Screen. Data for the mec2-1 strain (AID 157)", "details": "S. cerevisiae mec2-1 strain, active compounds read high", "how_it_was_run": "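Growth inhibition is read against vehicle-treated controls after compound exposure of the mec2-1 yeast strain, which is defective in DNA damage repair or cell cycle control.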"}, "[7]": {"assay": "NCI Yeast Anticancer Drug Screen. Data for the rad14 strain (AID 159);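 further: 0% = growth of vehicle-treated control cultures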", "details": "S. cerevisiae rad14 strain growth inhibition, active compounds read high", "how_it_was_run": "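Here, inhibition of yeast growth was measured after compound exposure, using a strain with a genetic defect in DNA damage repair and vehicle-treated cultures as the reference.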"}, "[8]": {"assay": "NCI Yeast Anticancer Drug Screen. Data for the sgs1 mgt1 strain (AID 161);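 further: 0% = growth of cultures given vehicle only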", "details": "S. cerevisiae sgs1 mgt1 strain, active compounds read high", "how_it_was_run": "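Growth of a repair-deficient yeast mutant was monitored after compound treatment and expressed as inhibition relative to vehicle-treated cultures.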"}, "[9]": {"assay": "NCI Yeast Anticancer Drug Screen. Data for the CLN2oe strain (AID 163);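 further: 0% = growth of vehicle-only control cultures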", "details": "S. cerevisiae CLN2oe strain, active compounds read high", "how_it_was_run": "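Compound-treated yeast; growth vs vehicle ctrl = % inhibition. Genetically altered strain (cell-cycle control).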"}, "[10]": {"assay": "NCI Yeast Anticancer Drug Screen. Data for the bub3 strain (AID 167)", "details": "S. cerevisiae bub3 mutant strain, active compounds read high", "how_it_was_run": "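Whole-cell yeast assay. The mutant strain was incubated with compounds, and growth inhibition was determined by comparison with vehicle-treated cells.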"}, "[11]": {"assay": "NCI Yeast Anticancer Drug Screen. Data for the wt2 strain (AID 169);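 further: 0% = growth of vehicle-treated yeast cultures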", "details": "S. cerevisiae wt2 strain growth inhibition, active compounds read high", "how_it_was_run": "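Compound exposure of yeast; growth compared with vehicle controls; inhibition reported.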"}, "[12]": {"assay": "NCI Yeast Anticancer Drug Screen. Data for the mlh1 strain (AID 171);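 further: 0% = growth of vehicle-treated control cultures of the same strain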", "details": "S. cerevisiae mlh1 strain growth inhibition, active compounds read high", "how_it_was_run": "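Compounds are applied to a genetically altered yeast strain, and its growth is compared with that of vehicle-treated cultures to give percent inhibition.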"}, "[13]": {"assay": "NCI Yeast Anticancer Drug Screen. Data for the sgs1 strain (AID 173);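 further: 0% = growth of vehicle-only control cultures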", "details": "S. cerevisiae sgs1 mutant, active compounds read high", "how_it_was_run": "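Compounds applied to genetically altered yeast; growth compared with vehicle-treated cultures to give % inhibition.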"}, "[14]": {"assay": "NCI Yeast Anticancer Drug Screen. Data for the mlh1 rad18 strain (AID 175)", "details": "S. cerevisiae mlh1 rad18 strain growth inhibition, active compounds read high", "how_it_was_run": "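Cells of a genetically altered yeast strain, deficient in DNA damage repair, were treated with compound. Their growth was then compared with that of vehicle-treated cultures to give inhibition.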"}, "[15]": {"assay": "NCI Yeast Anticancer Drug Screen. Data for the rad18 strain (AID 177)", "details": "S. cerevisiae rad18 mutant growth inhibition, active compounds read high", "how_it_was_run": "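Compounds are applied to a repair-deficient yeast strain, and growth is compared with that of vehicle-treated cultures to give percent inhibition.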"}, "[16]": {"details": "at 5.0 µM (retest, dose inferred, filed as 0.5)"}, "[17]": {"details": "at 50.0 µM (retest, dose inferred, filed as 5.0)"}}, "note": "About 79,000 compounds went through this panel and 15% of them were active in at least one assay; those are over-represented in the sample as a whole. A number with no mark means an inactive call. Active and inactive are the calls of the source. No stated cut-off is given here; in the data, active means growth inhibition above about 70%; inactive means the rest."}
{"smiles": "CCOC(=O)C#Cc1ccc([N+](=O)[O-])cc1", "values": [{"measurement": "growth inhibition", "setting": "[1]; at 1.2 µM", "result": 0, "unit": "%"}, {"measurement": "growth inhibition", "setting": "[1]; at 3.7 µM", "result": -1, "unit": "%"}, {"measurement": "growth inhibition", "setting": "[1]; at 11.0 µM", "result": -6, "unit": "%"}, {"measurement": "growth inhibition", "setting": "[1]; at 33.0 µM", "result": 3, "unit": "%"}, {"measurement": "growth inhibition", "setting": "[1]; at 100.0 µM", "result": 17, "unit": "%"}, {"measurement": "growth inhibition", "setting": "[2]; at 1.2 µM", "result": 2, "unit": "%"}, {"measurement": "growth inhibition", "setting": "[2]; at 3.7 µM", "result": 1, "unit": "%"}, {"measurement": "growth inhibition", "setting": "[2]; at 11.0 µM", "result": 3, "unit": "%"}, {"measurement": "growth inhibition", "setting": "[2]; at 33.0 µM", "result": 8, "unit": "%"}, {"measurement": "growth inhibition", "setting": "[2]; at 100.0 µM", "result": 25, "unit": "%"}, {"measurement": "growth inhibition", "setting": "[3]; at 1.2 µM", "result": 8, "unit": "%"}, {"measurement": "growth inhibition", "setting": "[3]; at 3.7 µM", "result": 4, "unit": "%"}, {"measurement": "growth inhibition", "setting": "[3]; at 11.0 µM", "result": 7, "unit": "%"}, {"measurement": "growth inhibition", "setting": "[3]; at 33.0 µM", "result": 23, "unit": "%"}, {"measurement": "growth inhibition", "setting": "[3]; at 100.0 µM", "result": 61, "unit": "%"}, {"measurement": "growth inhibition", "setting": "[4]; at 1.2 µM", "result": 1, "unit": "%"}, {"measurement": "growth inhibition", "setting": "[4]; at 3.7 µM", "result": -4, "unit": "%"}, {"measurement": "growth inhibition", "setting": "[4]; at 11.0 µM", "result": -6, "unit": "%"}, {"measurement": "growth inhibition", "setting": "[4]; at 33.0 µM", "result": 5, "unit": "%"}, {"measurement": "growth inhibition", "setting": "[4]; at 100.0 µM", "result": 12, "unit": "%"}, {"measurement": "growth inhibition", "setting": "[5]; at 1.2 µM", "result": 0, "unit": "%"}, {"measurement": "growth inhibition", "setting": "[5]; at 3.7 µM", "result": 4, "unit": "%"}, {"measurement": "growth inhibition", "setting": "[5]; [16]", "result": 15, "unit": "%"}, {"measurement": "growth inhibition", "setting": "[5]; at 11.0 µM", "result": 3, "unit": "%"}, {"measurement": "growth inhibition", "setting": "[5]; at 33.0 µM", "result": 18, "unit": "%"}, {"measurement": "growth inhibition", "setting": "[5]; [17]", "result": 50, "unit": "%"}, {"measurement": "growth inhibition", "setting": "[5]; at 50.0 µM", "result": "96% (active)"}, {"measurement": "growth inhibition", "setting": "[5]; at 100.0 µM", "result": 46, "unit": "%"}, {"measurement": "growth inhibition", "setting": "[6]; at 1.2 µM", "result": 4, "unit": "%"}, {"measurement": "growth inhibition", "setting": "[6]; at 3.7 µM", "result": -5, "unit": "%"}, {"measurement": "growth inhibition", "setting": "[6]; [16]", "result": 12, "unit": "%"}, {"measurement": "growth inhibition", "setting": "[6]; at 11.0 µM", "result": 7, "unit": "%"}, {"measurement": "growth inhibition", "setting": "[6]; at 33.0 µM", "result": -1, "unit": "%"}, {"measurement": "growth inhibition", "setting": "[6]; [17]", "result": 36, "unit": "%"}, {"measurement": "growth inhibition", "setting": "[6]; at 50.0 µM", "result": "95% (active)"}, {"measurement": "growth inhibition", "setting": "[6]; at 100.0 µM", "result": 6, "unit": "%"}, {"measurement": "growth inhibition", "setting": "[7]; at 1.2 µM", "result": 1, "unit": "%"}, {"measurement": "growth inhibition", "setting": "[7]; at 3.7 µM", "result": -4, "unit": "%"}, {"measurement": "growth inhibition", "setting": "[7]; at 11.0 µM", "result": 4, "unit": "%"}, {"measurement": "growth inhibition", "setting": "[7]; at 33.0 µM", "result": 4, "unit": "%"}, {"measurement": "growth inhibition", "setting": "[7]; at 100.0 µM", "result": 5, "unit": "%"}, {"measurement": "growth inhibition", "setting": "[8]; [16]", "result": 31, "unit": "%"}, {"measurement": "growth inhibition", "setting": "[8]; [17]", "result": "72% (active)"}, {"measurement": "growth inhibition", "setting": "[8]; at 50.0 µM", "result": 50.5, "unit": "%"}, {"measurement": "growth inhibition", "setting": "[9]; at 1.2 µM", "result": 1, "unit": "%"}, {"measurement": "growth inhibition", "setting": "[9]; at 3.7 µM", "result": -2, "unit": "%"}, {"measurement": "growth inhibition", "setting": "[9]; at 11.0 µM", "result": -3, "unit": "%"}, {"measurement": "growth inhibition", "setting": "[9]; at 33.0 µM", "result": 2, "unit": "%"}, {"measurement": "growth inhibition", "setting": "[9]; at 100.0 µM", "result": 10, "unit": "%"}, {"measurement": "growth inhibition", "setting": "[10]; at 1.2 µM", "result": -10, "unit": "%"}, {"measurement": "growth inhibition", "setting": "[10]; at 3.7 µM", "result": -24, "unit": "%"}, {"measurement": "growth inhibition", "setting": "[10]; [16]", "result": -10, "unit": "%"}, {"measurement": "growth inhibition", "setting": "[10]; at 11.0 µM", "result": -1, "unit": "%"}, {"measurement": "growth inhibition", "setting": "[10]; at 33.0 µM", "result": 1, "unit": "%"}, {"measurement": "growth inhibition", "setting": "[10]; [17]", "result": 28, "unit": "%"}, {"measurement": "growth inhibition", "setting": "[10]; at 50.0 µM", "result": "95.5% (active)"}, {"measurement": "growth inhibition", "setting": "[10]; at 100.0 µM", "result": -8, "unit": "%"}, {"measurement": "growth inhibition", "setting": "[11]; at 1.2 µM", "result": -1, "unit": "%"}, {"measurement": "growth inhibition", "setting": "[11]; at 3.7 µM", "result": 1, "unit": "%"}, {"measurement": "growth inhibition", "setting": "[11]; at 11.0 µM", "result": 4, "unit": "%"}, {"measurement": "growth inhibition", "setting": "[11]; at 33.0 µM", "result": 7, "unit": "%"}, {"measurement": "growth inhibition", "setting": "[11]; at 100.0 µM", "result": 11, "unit": "%"}, {"measurement": "growth inhibition", "setting": "[12]; at 1.2 µM", "result": -4, "unit": "%"}, {"measurement": "growth inhibition", "setting": "[12]; at 3.7 µM", "result": -3, "unit": "%"}, {"measurement": "growth inhibition", "setting": "[12]; at 11.0 µM", "result": -10, "unit": "%"}, {"measurement": "growth inhibition", "setting": "[12]; at 33.0 µM", "result": -21, "unit": "%"}, {"measurement": "growth inhibition", "setting": "[12]; at 100.0 µM", "result": -5, "unit": "%"}, {"measurement": "growth inhibition", "setting": "[13]; at 1.2 µM", "result": 1, "unit": "%"}, {"measurement": "growth inhibition", "setting": "[13]; at 3.7 µM", "result": 0, "unit": "%"}, {"measurement": "growth inhibition", "setting": "[13]; at 11.0 µM", "result": 5, "unit": "%"}, {"measurement": "growth inhibition", "setting": "[13]; at 33.0 µM", "result": 6, "unit": "%"}, {"measurement": "growth inhibition", "setting": "[13]; at 100.0 µM", "result": 15, "unit": "%"}, {"measurement": "growth inhibition", "setting": "[14]; [16]", "result": -20, "unit": "%"}, {"measurement": "growth inhibition", "setting": "[14]; [17]", "result": 63, "unit": "%"}, {"measurement": "growth inhibition", "setting": "[14]; at 50.0 µM", "result": "96.8% (active)"}, {"measurement": "growth inhibition", "setting": "[15]; at 1.2 µM", "result": -1, "unit": "%"}, {"measurement": "growth inhibition", "setting": "[15]; at 3.7 µM", "result": -2, "unit": "%"}, {"measurement": "growth inhibition", "setting": "[15]; at 11.0 µM", "result": 0, "unit": "%"}, {"measurement": "growth inhibition", "setting": "[15]; at 33.0 µM", "result": 15, "unit": "%"}, {"measurement": "growth inhibition", "setting": "[15]; at 100.0 µM", "result": 64, "unit": "%"}]}
